Results taken from the supplement of paper PMC6555819.

Test system: FXR:RXRa (NR concentration 270 nM, RXRa partner concentration 90 nM)
Experiment: PBM binding z-score (relative to random genomic background probes); higher = stronger binding; sequences stand for … in GC…GCGATTGACAGCGTAGAATGAAGG
In short: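 Scanned fluorescence from custom Agilent 4×180K protein-binding microarrays was regression-normalized. Binding z-scores use random background probes as reference. Ligand-free nuclear receptor dimers were incubated on the arrays for 1 h and detected with antibodies against each partner (one per run).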

Row | Sequence | PBM binding z-score
1 | ATCTCTAGGTAAAGGTAGTTCAGTGAATGCAAAT | 0.462
2 | ACTTTTAGTTGAGACGAGGGCAACCGATAGGTTG | 0.762
3 | TGTTGTAGATCAGCAGGTTAAGAAAGCTGGCCAA | -0.297
4 | CACCCTAGGTCAGGGCCAGTATAGGAGGAACGTT | 1.9
5 | AGAATGAGGTTATTAAGATCTGGGAATTGCGGTC | 1.76
6 | CGTCCAAGGTCAGAGACGTCAGTGAATGCCGAGT | 4.49
7 | ATCTCTCGGTAACAAGTTCAGTGAAAGAGAGGAC | 0.379
8 | TCTATTAGTTGAAGGGCAACCAACGAGTCCGTTT | 0.452
9 | TCTATTAGTTGCAGGGCAACCGACGAGTCCGTTT | 0.562
10 | CAAACTGGGTCACGAAAGGTCAAAGTCGAATGAC | 7.32
11 | TTCCCAAGGTGAAAGGTCGTTGATGCACGCCTTG | 3.69
12 | CGTACAAGGTCATAGGAGGTCAGTGAAGACAGAT | 7.48
13 | CCTAGCAGGCCACTCTGGGTCACTCAAGGCTTGA | 1.22
14 | AGTCAAAGTTCATCTAGGTAACGTACGATATGCT | 6.96
15 | CAAACTAGGTCATGAAAGGTCAAAGTCGAATGAC | 7.56
16 | CGTCCAAGTTCAAGGTAACGTAACAGAAAGCAGC | 2.88
17 | CAAACTAGGTCGCAGAGGTCAAAGTCCGTGCGTA | 5.75
18 | CCTATTAGTTGACCATAAGGGCAACGGAAGCTCG | 0.826
19 | CAAACTAGGTCACGAAAGGACAAAGTCGAATGAC | 5.05
20 | CCTCTGAGGACAGAAGGTCAGAGCTGTCCGCTTT | 2.01

Row | Sequence | PBM binding z-score
21 | TCTACTAGTTGAAGGGCAACCGACGAGTCCGTTT | 0.338
22 | GCTAGCAGGCCATGTGGGTCACTCAATGACGGGC | -0.267
23 | ACTAGTAGGCCAAGTTTGGGTCACTCAAACAAAG | 0.368
24 | ATCTCTAGGTAACAAGTGCAGTGAAAGAGAGGAC | 0.0619
25 | GCATATAGGTAATACAAGGTGAAAGTGCGATTGT | 1.29
26 | GATACAGGGACAGCTAGAGGCCAGAGTATGGAAA | -0.243
27 | AGAATGAGGTTACCCAAGATCAGGGAAACGCTTG | 1.63
28 | TCTCGGAGGACACGAAAGGTAAGAGCTCGACATC | 0.311
29 | TCTAGTAGATCAAGCAGGTTAAGAAAGCCTGAGT | -0.193
30 | GGAACGAGGGCTAAGTTGATAGCATCTGTCGACG | -0.545
31 | TTACCAAGGTGAAGGACGTTGATCCCTCTGTAGA | 0.74
32 | GCTTGTAGATCAAGGTTAAGGAAGACTAAGCTAA | 0.0551
33 | ATCGAGAGGTCGAAGGTGAGTATACCCACCCGAA | 3.03
34 | TCTGCTAGGTCAACGATGGTCAGCTAATCTGCTA | 3.45
35 | CCTAGTTGCTCAAGGTCACACACGCTATAGGTAC | 4.3
36 | TAGCCTAGGTCATTGGGCCTGTATAGTACGCATC | 4.24
37 | TCTAGTTTGTCACGGAGGTCACACACGACGGGTA | 3.46
38 | GCATAGAGGTAATACAAGGTGAAAGTCCGATTGT | 1.25
39 | GCTACCAGGCCATTTGGGTCACTCAATGACGGGC | 0.22
40 | CCTAGCATGCCAATCTGGGTCACTCAAGGCTTGA | 0.636
